Screening results as filed in PubChem.
An excerpt weighted towards active compounds, which were near 1.7% of everything screened.
PTHR1 ag: activates the human parathyroid hormone receptor PTHR1; 0.075% of 410,000 active; Potency, µM (highest dose often 115 µM), without a hit: top-dose activation, actives largely listed as activators; AID 743266; Q03431; HEK293 GP2 PTHR1 cells, GloSensor cAMP luminescence, 1 h; further: nearly all actives have a fitted effect of over 55% in size
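HEK-293-derived GP2 cells expressing PTHR1 and a GloSensor cAMP reporter, 3,000/well, plated overnight, given luciferin plus IBMX (each 0.5 mM as added) for 1 h at 37 °C, then compound for 1 h at 37 °C. Luminescence was read after 15 min at room temperature.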
GLP1R ag: agonists of human GLP-1 receptor. Potency, µM (top dose mostly 45.6 µM), for inactives: top-dose activation, hits mostly activators. P43220. 0.007% of 380,000 active. HEK293 GLP-1R CRE-luciferase, luminescence, 4-6 h; cells express a hypersensitive GLP-1R form; further: % of control where 0% means no effect
Target sequence (P43220 whole entry, looked up): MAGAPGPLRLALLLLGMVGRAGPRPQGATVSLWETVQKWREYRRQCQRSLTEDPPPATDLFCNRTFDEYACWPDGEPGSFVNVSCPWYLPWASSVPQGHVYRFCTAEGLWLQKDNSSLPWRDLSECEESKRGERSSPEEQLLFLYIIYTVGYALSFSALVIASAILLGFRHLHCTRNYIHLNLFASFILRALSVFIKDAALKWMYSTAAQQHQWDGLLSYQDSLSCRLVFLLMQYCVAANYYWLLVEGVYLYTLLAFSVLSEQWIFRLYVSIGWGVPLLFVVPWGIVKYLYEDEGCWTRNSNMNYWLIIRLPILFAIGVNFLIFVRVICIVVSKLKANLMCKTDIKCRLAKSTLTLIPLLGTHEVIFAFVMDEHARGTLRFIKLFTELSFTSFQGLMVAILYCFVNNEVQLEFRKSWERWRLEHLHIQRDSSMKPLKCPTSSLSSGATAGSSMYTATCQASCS
GLP1R cytotox: cytotoxic in the GLP-1 receptor inverse agonist counter-screen; HEK293 cAMP-luciferase reporter cells, luminescence, 24 h; Potency, µM (titrated, usually from 38.3 µM), without a hit: at the top dose activity change, negative = inhibition, most hits filed as inhibitors; 0.13% of 410,000 active; AID 624418;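 further: loss of luciferase light is scored as toxicity; on the % scale 0 is the no-effect control and ±100 the full control effect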
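Seeding density was 200 cells/uL; after overnight-length (12 h) culture, 23 nL compounds went on for 24 h at 37 °C. Readout used a luciferase detection reagent, luminescence taken after 12 min at room temperature.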
GLP-1R inv ag: acts as inverse agonist at human GLP-1 receptor; P43220; HEK293 GLP-1R CRE-luciferase, luminescence, 24 h; GLP-1R form is constitutively active; Potency, µM (highest dose often 38.3 µM), for inactives: at the top dose activity change, negative = inhibition, actives largely listed as inhibitors; 1.6% of 410,000 active; further: on the % scale 0 is the no-effect control and ±100 the full control effect; nearly all actives have a fitted effect of over 55% in size
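Luminescence readout: a drop in cAMP-driven luciferase signal flags inverse agonism at a constitutively active GLP-1R stably expressed in HEK293. Compound exposure lasted 24 hr at 37 deg C, 5% CO2.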
Starred values were filed as active, the others as inactive; i = inactive; ? = inconclusive; · = not tested or not shown; [ ] = dose if it differs, or a comment. The call rests on the fitted dose curve; in most records, active means well fitted curve in the direction sought with a large enough effect; inconclusive means small, poorly fitted or top-dose-only effect, or another doubt; inactive means no such curve, though single readings can be large; an effect the other way counts as inactive or inconclusive. Potency means the concentration at half of the fitted maximal effect.

SMILES | PTHR1 ag | GLP1R ag | GLP1R cytotox | GLP-1R inv ag
O=C1C=CC(=O)N1c1cccc(-c2ccccc2)c1 | i | 0.3% | 12.6µM* | ?
Cc1ccc(Nc2cc(C)nc3ccccc23)c(C)c1 | -5.3% | 6.1% | -60.9% | 10µM*
CCn1c(=O)cc(SCC(=O)N2CCN(c3cc(C)ccc3C)CC2)c2ccccc21 | -20.4% | · | -9.7% | ?
O=C(CCCc1ccccc1)Nc1cccc(C(=O)O)c1 | -25.5% | -8.5% | 2.9% | 2µM*
C/C(=N\NC(N)=S)c1ccc(Cl)s1 | i | 10.7% | ? | 3.16µM*
Cc1cccc(N(CC(=O)Nc2ccccc2C(F)(F)F)S(=O)(=O)c2ccccc2)c1C | i | -5.6% | 1.1% | 11.2µM*
COC(=O)c1ccc(NC(=O)CN2C(=O)CC(c3ccccc3)Sc3ccccc32)cc1 (configuration not stated) | i | -10.5% | 3.6% | 4.1%
N#C/C(=N/Nc1ccc([N+](=O)[O-])cc1)C(=N)N1CCCCC1 | -19.6% | 5.2% | 11.2µM* | ?
CCCCCC(C)n1[nH]c(=O)cc1N (configuration not stated) | -21.9%[57.5 µM] | 7.0% | 4.6% | 0.5%
Cc1cccc(-c2nc(SCC(=O)Nc3ccc4c(c3)OCO4)c(-c3ccccc3)[nH]2)c1 | -42.1% | · | ? | ?
COc1ccccc1C(=O)OCC(=O)NC12CC3CC(CC(C3)C1)C2 | -56.3% | 11.9% | 11.4% | 10µM*
Cc1c(C(=O)N(C)C2CCCCC2)sc2ncnc(N3CCN(c4ccccc4F)CC3)c12 | -32.1% | -1.8% | -9.8% | 12.6µM*
Nc1nc2ccc(C(=O)Nc3ccccc3)cc2s1 | 3.98µM* | 6.8% | -1.3% | 2.4%
CC(=O)c1ccc(NS(=O)(=O)c2cccc(S(=O)(=O)c3ccc(Cl)cc3)c2)cc1 | -95.1% | · | 2.6% | -0.5%
CCOC(=O)Cn1c(-c2ccccc2)cc(SC)c(C#N)c1=O | 2.9% | 17.5% | 3.8% | 10µM*
O=C(c1cccs1)N1CCN(C(=O)c2cn(-c3ccccc3)nc2-c2ccccc2)CC1 | i | -3.1% | -0.2% | 10µM*
COC(=O)c1cc2oc3ccccc3c2n1Cc1nc(-c2ccc(OC)cc2)oc1C | i | · | 3.1% | -4.3%
CCOC(=O)C1(Cc2cccc(OC)c2)CCN(Cc2ccccc2OC)CC1 | -17.2% | 11.7% | -3.6% | ?
FC(F)Oc1ccc(NC(=S)NC2CCCCCCC2)cc1 | -27.4% | 1.2% | -15.6% | 4.47µM*
O=C(NNc1cc(C(F)(F)F)ccc1Cl)c1ccc(=O)[nH]c1 | i | 8.8% | -8.1% | 3.55µM*
COc1ccc(/C=C2\SC(=S)N(CCC(=O)NCCCN3CCOCC3)C2=O)cc1 | i | -1.0% | ? | ?
CCCCNC(=O)c1c(CSc2ccc(Cl)cc2)noc1C(=O)NCc1ccccc1 | -31.0% | 7.1% | -0.7% | ?
c1ccc(COc2ncnc3c2ncn3CCCNCc2cccs2)cc1 | -11.1% | 5.8% | -1.6% | -28.7%
N#CC(c1ccc([N+](=O)[O-])cc1)C(CC(=O)c1ccccc1)c1ccccc1 (configuration not stated) | i | 9.3% | 3.7% | 11.2µM*
CCN(CC)S(=O)(=O)c1cc([N+](=O)[O-])ccc1NNC(=O)Nc1ccc(Cl)c(Cl)c1 | -35.0% | -8.5% | ? | 2.24µM*
SMILES | PTHR1 ag | GLP1R ag | GLP1R cytotox | GLP-1R inv ag
CN(c1nc2c(c(=O)n(C)c(=O)n2C)n1CC(=O)c1ccccc1)C1CCCCC1 | -3.8% | 18.2% | -24.7% | 7.94µM*
Cc1cccc(C)c1-n1c(C)cc(/C=N/NC(N)=S)c1C | i | -6.6% | ? | 11.2µM*
CCOc1ccccc1CN1CCN(Cc2[nH]c3ccccc3c2C)CC1CCO (configuration not stated) | -12.4% | 2.5% | -23.8% | ?
CC(NC(=O)NC12CC3CC(CC(C3)C1)C2)c1ccc2c(c1)OCO2 (configuration not stated) | -24.8% | -0.4% | 3.7% | 11.2µM*
Cc1ccc(NC(=O)CSc2nnc(Cc3csc(C)n3)o2)cc1 | -10.6% | 5.9% | 0.3% | 10.4%
CCNC(=O)[C@H]1CCCN1C(=O)[C@H](CCCN=C(N)N)NC(=O)[C@H](CC(C)C)NC(=O)[C@H](CC(C)C)NC(=O)[C@@H](Cc1ccc(O)cc1)NC(=O)[C@H](CO)NC(=O)[C@@H](Cc1c[nH]c2ccccc12)NC(=O)[C@H](Cc1cnc[nH]1)NC(=O)[C@@H]1CCC(=O)N1 | · | -2.7% | · | ·
Cc1ccccc1OCC(O)CNC1CCC(NCC(O)COc2ccccc2C)CC1 (configuration not stated) | ? | -9.6% | ? | 1.26µM*
Cc1ccc(-c2nc(-c3ccccn3)no2)cc1Cl | i | -5.9% | -4.4% | 1.58µM*
CCc1ccc(NC(=O)c2ccc3nc(N)sc3c2)cc1 | -13.6% | 12.1% | -7.7% | ?
CCOc1ccc2c(ccc(/C=C/c3cc(C)c4cccnc4c3O)[n+]2C)c1 | -80.2% | -30.2% | 11.2µM* | ?
CC(C)NC(=O)c1cc(C2CCCCN2C(=O)OCCF)on1 (configuration not stated) | i | 8.7% | -14.6% | -15.6%
Cc1ccccc1C(=O)N1CCN(C(c2ccccc2)c2ccccc2)CC1 | -11.6% | -3.8% | -3.9% | 8.91µM*
O=C(O)c1ccccc1C(=O)Nc1ccc(Nc2ccc([N+](=O)[O-])cc2[N+](=O)[O-])cc1 | i | 9.7% | -25.0% | 28.5%
c1ccc(CNCCC(Cc2ccccc2)c2ccco2)cc1 (configuration not stated) | -10.3% | -5.7% | ? | 8.91µM*
COc1ccccc1NC(=O)C(C)N(C)CCOc1ccccc1 (configuration not stated) | -23.9% | 17.1% | 19.7% | 11.2µM*
COC(=O)[C@]12CCCCC=C1N(Cc1ccccc1)C(=O)[C@H](CC(=O)NCC13CC4CC(CC(C4)C1)C3)C2 | -10.1% | -2.0% | -23.1% | 10µM*
O=C(NCC1CC1)c1onc(CSc2ccc(F)cc2)c1C(=O)NCC1CC1 | -13.4% | -1.0% | 6.7% | ?
CC(C)CC(=O)NC(=S)Nc1ccc(N2CCN(C(=O)c3cccs3)CC2)cc1 | -10.3% | 11.0% | -0.1% | 10µM*
Cc1[nH]c2ccccc2c1Cc1nnc(SCc2ccccc2)o1 | -28.4% | 9.2% | -24.5% | 11.2µM*
